# Test results reported in PubChem BioAssay (Tox21).
# Inconclusive results are not listed. Calls of active or inactive are those of the source. The call rests on the fitted dose curve.
# Experiment: Nuclear factor erythroid 2-related factor 2/antioxidant responsive element (Nrf2/ARE) small molecule agonists: luciferase reporter gene qHTS assay in human keratinocytes (AID 1919969); further: nearly all actives have a fitted effect of over 35% in size
# Conditions: KeratinoSens HaCaT ARE-luciferase, luminescence, 24 h; series mostly up to 92.4 µM; activity, positive = activation: at the top concentration
# On the % scale 0 is the no-effect control and ±100 the full control effect.
row,SMILES,"activity, positive = activation"
1,O=c1[nH]c(=O)n([C@H]2C[C@H](O)[C@@H](CO)O2)cc1I,-0.0013% [at 42.5 µM] (inactive)
2,CC[N+](CC)(CC)CCOc1cccc(OCC[N+](CC)(CC)CC)c1OCC[N+](CC)(CC)CC,-3.85% [at 42.5 µM] (inactive)
3,C[N+]1(C)[C@@H]2CC(OC(=O)[C@H](CO)c3ccccc3)C[C@H]1[C@@H]1O[C@@H]12 (some centres not stated),-5.63% [at 42.5 µM] (inactive)
4,C[C@@H]1C[C@H]2[C@@H]3CCC4=CC(=O)C=C[C@]4(C)[C@@]3(F)[C@@H](O)C[C@]2(C)[C@H]1C(=O)CO,14.7% [at 42.5 µM] (inactive)
5,C[C@H]1C[C@H]2[C@@H]3CCC4=CC(=O)C=C[C@]4(C)[C@@]3(F)[C@@H](O)C[C@]2(C)[C@@]1(O)C(=O)COP(=O)(O)O,-2.35% (inactive)
6,CCOC(=O)OC(C)OC1=C(C(=O)Nc2ccccn2)N(C)S(=O)(=O)c2ccccc21 (configuration not stated),-2.99% [at 42.5 µM] (inactive)
7,C[N+](C)(C)CC(O)CC(=O)[O-] (configuration not stated),3.12% [at 42.5 µM] (inactive)
8,Cc1cccc(C)c1OCC(C)N (configuration not stated),-0.741% [at 42.5 µM] (inactive)
9,CC1=NS(=O)(=O)c2cc(Cl)ccc2N1,-1.83% [at 42.5 µM] (inactive)
10,CC(C)NCC(O)c1ccc(NS(C)(=O)=O)cc1 (configuration not stated),-20.3% (inactive)
11,CC[C@H]1OC(=O)[C@H](C)[C@@H](O[C@H]2C[C@@](C)(OC)[C@@H](O)[C@H](C)O2)[C@H](C)[C@@H](O[C@@H]2O[C@H](C)C[C@H](N(C)C)[C@H]2O)[C@](C)(OC)C[C@@H](C)C(=O)[C@H](C)[C@@H](O)[C@]1(C)O,-3.37% (inactive)
12,CC[C@H]1OC(=O)[C@H](C)[C@@H](O[C@H]2C[C@@](C)(OC)[C@@H](O)[C@H](C)O2)[C@H](C)[C@@H](O[C@@H]2O[C@H](C)C[C@H](N(C)C)[C@H]2O)[C@](C)(O)C[C@@H](C)C(=O)[C@H](C)[C@@H](O)[C@]1(C)O,-0.432% [at 42.5 µM] (inactive)
